PubChem BioAssay (NCI)
About 83,000 compounds went through this panel and 20% of them were active in at least one assay; those are over-represented in the sample as a whole.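 Results are percent growth after 48 hours of single-concentration exposure. 100 means growth as in untreated cells, lower positive values show inhibition; negative values down to -100 show cell death.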 Activity calls are given as the source filed them. Rule for the calls: active = growth percent below 10; inactive = the rest.

Experiments:
Assay in all cases: NCI-60 one-dose screen, 48 h (100 = growth as untreated, 0 = no growth, -100 = all killed)
Details in all cases: 10 µM unless noted
NCI-H226 lung = system: NCI-H226 lung
NCI-H322M lung = system: NCI-H322M lung
HOP-62 NSCLC = system: HOP-62 NSCLC
NCI-H460 lung = system: NCI-H460 lung
HOP-92 NSCLC = system: HOP-92 NSCLC
NCI-H522 lung = system: NCI-H522 lung
A549/ATCC NSCLC = system: A549/ATCC NSCLC
786-0 renal = system: 786-0 renal
COLO 205 colon = system: COLO 205 colon

Measured: growth

CCN1C(=O)N(CC)C2Nn3c(s/c(=C4\C(=O)N(CCC(C)C)c5ccccc54)c3=O)=NC21 (stereo not drawn)
inactive: NCI-H226 lung 83.9% | NCI-H322M lung 92.4% | HOP-62 NSCLC 89.2% | NCI-H460 lung 106% | HOP-92 NSCLC 73.2% | NCI-H522 lung 50.4% | A549/ATCC NSCLC 90% | 786-0 renal 57.1% | COLO 205 colon 73.2%

COc1c(C2CC(=O)Nc3c2c(C)nn3-c2nc3ccccc3[nH]2)cc2c(c1OC)OCO2 (stereo not drawn)
inactive: NCI-H226 lung 75.8% | NCI-H322M lung 78.5% | HOP-62 NSCLC 43.4% | NCI-H460 lung 35.6% | HOP-92 NSCLC 70.9% | NCI-H522 lung 53.3% | A549/ATCC NSCLC 35.8% | 786-0 renal 67.6% | COLO 205 colon 84.1%

CCCCC[C@H](O)C/C=C1/C(=O)C=C[C@@H]1C/C=C\CCCC(=O)O
inactive: NCI-H226 lung 83.7% | NCI-H322M lung 91.1% | HOP-62 NSCLC 84.1% | NCI-H460 lung 66.9% | HOP-92 NSCLC 97.2% | NCI-H522 lung 46.3% | A549/ATCC NSCLC 81% | 786-0 renal 83.3% | COLO 205 colon 78%

CCN(CC)c1ccc(C2=NN(C(C)=O)C(c3cc(OC)c(OC)c(OC)c3)C2)cc1 (stereo not drawn)
active: NCI-H226 lung 9.31% | NCI-H322M lung -3.75% | NCI-H522 lung -46.3% | COLO 205 colon -4.4%
inactive: HOP-62 NSCLC 40.7% | NCI-H460 lung 13.4% | HOP-92 NSCLC 20.6% | A549/ATCC NSCLC 17.1% | 786-0 renal 24%

CCCCCCN1C(=O)/C(=c2\sc3n(c2=O)C2C(NN=3)N(CC)C(=O)N2CC)c2ccccc21 (stereo not drawn)
inactive: NCI-H322M lung 43.5% | HOP-92 NSCLC 37%
active: NCI-H226 lung -5.26% | HOP-62 NSCLC -1.75% | NCI-H460 lung -27.7% | NCI-H522 lung -28.7% | A549/ATCC NSCLC -47.6% | 786-0 renal -67.2% | COLO 205 colon 7.62%

C[C@]12CC[C@@H]3c4cc(OC(F)F)c(OS(N)(=O)=O)cc4CC[C@H]3[C@@H]1CC[C@@H]2OS(N)(=O)=O
inactive: NCI-H226 lung 93.2% | NCI-H322M lung 65.7% | HOP-62 NSCLC 44.4% | NCI-H460 lung 15.1% | HOP-92 NSCLC 57.3% | NCI-H522 lung 45.7% | A549/ATCC NSCLC 43.5% | 786-0 renal 67.5% | COLO 205 colon 116%

COc1cc(CCCO)c(OC)c(OC)c1OC
inactive: NCI-H226 lung 102% | NCI-H322M lung 96.1% | HOP-62 NSCLC 111% | NCI-H460 lung 108% | HOP-92 NSCLC 100% | NCI-H522 lung 106% | A549/ATCC NSCLC 102% | 786-0 renal 103% | COLO 205 colon 122%

O=C(Nc1ccc(OS(=O)(=O)c2ccc(F)cc2)cc1)c1ccc(Cl)cc1
inactive: NCI-H226 lung 99.5% | NCI-H322M lung 92.6% | HOP-62 NSCLC 101% | NCI-H460 lung 101% | HOP-92 NSCLC 101% | NCI-H522 lung 83.6% | A549/ATCC NSCLC 94.1% | 786-0 renal 104% | COLO 205 colon 114%

C#C[C@]1(O)CC[C@H]2[C@@H]3CC=C4c5sc(Nc6ccccc6)nc5CC[C@]4(C)[C@H]3CC[C@@]21C
inactive: NCI-H226 lung 62.7% | NCI-H322M lung 48% | HOP-62 NSCLC 35.5% | NCI-H460 lung 20.5% | HOP-92 NSCLC 53.4% | NCI-H522 lung 43.3% | A549/ATCC NSCLC 52.9% | COLO 205 colon 10.1%
active: 786-0 renal -36.5%

Fc1cc(-c2nnc3sc(-c4ccc(Cl)cc4Cl)nn23)c(Cl)cc1Cl
inactive: NCI-H226 lung 97.6% | NCI-H322M lung 89.7% | HOP-62 NSCLC 97.9% | NCI-H460 lung 57.6% | HOP-92 NSCLC 81.5% | NCI-H522 lung 86.6% | A549/ATCC NSCLC 66.3% | 786-0 renal 59.6% | COLO 205 colon 72.3%

O=c1ccc(N=Nc2ccccc2)ccc1Cl
inactive: NCI-H226 lung 87.7% | NCI-H322M lung 103% | HOP-62 NSCLC 93.9% | NCI-H460 lung 98% | HOP-92 NSCLC 114% | A549/ATCC NSCLC 103% | 786-0 renal 48.8% | COLO 205 colon 68.4%
active: NCI-H522 lung -22.6%

O=C1CN(CCN2CC(=O)N(Cc3ccccc3)C(=O)C2)CC(=O)N1Cc1ccccc1
inactive: NCI-H226 lung 107% | NCI-H322M lung 104% | HOP-62 NSCLC 91.2% | NCI-H460 lung 100% | HOP-92 NSCLC 85% | NCI-H522 lung 98.8% | A549/ATCC NSCLC 102% | 786-0 renal 110% | COLO 205 colon 109%
